ChEMBL document CHEMBL3988442, “University of Dundee, Small-Polar-MMV Screening Library” (2021)

target: AMP-activated protein kinase, AMPK (Homo sapiens) (UniProt P54646+O43741+P54619+Q9UGJ0+Q9Y478+Q13131+Q9UGI9); assay: AMP-dependent Kinase enzyme assay. An in vitro enzyme assay that detects ADP turnover that is directly proportional to AMPK activity. This uses naive AMPK that is activated during the assay with MK-8722; type: functional; set-up: scale not given: direction of the effect not stated beside the values; settings: 30 µM

SMILES | Percent Effect
Cc1cc(C)c2[nH]c(C)c(CC(=O)N(C)CCN(C)C)c2c1 | 3.2%
CC(C)[C@@H]1CN(C(=O)C2(c3ccccc3)CCN(C)CC2)C[C@H]1N(C)C | -5.45%
O=C(N[C@H]1COC[C@@H]1N1CCCC1)c1csc(Cc2ccccc2)n1 | 4.04%
Cc1[nH]c(=O)[nH]c(=O)c1CC(=O)N1CCCN(CC2CC2)C(C(C)C)C1 (stereo not given) | 3.13%
CCNC(=O)[C@@H]1CN(Cc2ccccc2)C[C@H]1C(=O)c1ccc(F)cc1 | 15.1%
COc1ccc(F)cc1C(=O)C1CCCN(Cc2cnc(C)s2)C1 (stereo not given) | 1.8%
Cn1ncc2c(NC3CN4CCC3CC4)nc(-c3ccncc3)nc21 (stereo not given) | 5.93%
CSc1ccccc1C(=O)C1CCCN(Cc2ccccn2)C1 (stereo not given) | 18.7%
Cc1cccc(CC(=O)N2CCCC(N(C)CCCN(C)C)C2)c1 (stereo not given) | 6.04%
CC(C)c1ccccc1OCCNC(=O)N1CCC2(CC1)OCCO2 | -2.79%
COc1ccc(F)cc1C(=O)C1CCCN(Cc2ccc(C)s2)C1 (stereo not given) | 6.05%
CC(C)c1cc(N2CCC3(CC2)CN(C)CCN3C)ncn1 | -4.27%
CC(C)c1cc(N2CCCC3(CCN(C)C3)C2)ncn1 (stereo not given) | 1.53%
Cc1nc(C)c(CC(=O)N2CCCN(CC3CC3)C(C(C)C)C2)c(=O)[nH]1 (stereo not given) | -7.23%
Cc1nc(CC(=O)N2CCCC(N(C)Cc3ccccc3)C2)cs1 (stereo not given) | 6.8%
O=C(NCCc1c[nH]cn1)c1ccccc1C1CCNC1 (stereo not given) | -4.12%
COc1ccc(CC(C)Nc2cccc(F)c2)cc1 (stereo not given) | 4.95%
CCc1cccnc1NCc1cnc(N2CCOCC2)nc1 | 22.9%
CCc1cccc2c(CC(=O)N(C)CCN(C)C)c(C)[nH]c12 | 9.67%
CCc1ccc2ncn(Cc3ncc[nH]3)c(=O)c2c1 | 0.257%
O=C(N[C@H]1CN2CCC1CC2)c1cc(Cn2cnc3ccccc32)[nH]n1 | -6.79%
c1cnc(N2C[C@@H]3CC[C@H](C2)N(Cc2ccsc2)C3)nc1 | 8.4%
COc1ccc2ncn(Cc3ncc[nH]3)c(=O)c2c1 | -1.95%
CCc1nnc(NC(=O)CCN2CC=C(c3cnn(C)c3)CC2)s1 | 7.71%

target: T1, Arginase-2, mitochondrial (Homo sapiens) (UniProt P78540); assay: in vitro enzyme assay to detect the production of urea directly proportional to the activity of Arginase II; type: functional; set-up: scale not given: in the data most compounds retested in dose-response had high values; settings: 30 µM
T1 sequence (whole entry): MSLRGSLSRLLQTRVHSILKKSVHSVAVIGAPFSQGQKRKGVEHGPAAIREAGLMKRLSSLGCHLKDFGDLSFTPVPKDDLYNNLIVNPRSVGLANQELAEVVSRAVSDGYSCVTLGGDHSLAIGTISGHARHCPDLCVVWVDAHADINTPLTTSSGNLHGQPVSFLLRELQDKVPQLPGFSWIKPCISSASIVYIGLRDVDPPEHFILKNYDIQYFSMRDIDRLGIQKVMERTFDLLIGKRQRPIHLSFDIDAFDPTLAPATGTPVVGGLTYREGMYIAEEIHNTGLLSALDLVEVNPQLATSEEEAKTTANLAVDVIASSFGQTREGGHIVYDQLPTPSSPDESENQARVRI

SMILES | Percent Effect
O=C1CSC(c2ccc(F)c(Cl)c2)c2c(n(C3CCOCC3)[nH]c2=O)N1 (stereo not given) | -0.54%
c1ccc(O[C@H]2CO[C@@]3(CCCN(Cc4nccs4)C3)C2)nc1 | -0.54%
Cn1cc(C2SCC(=O)Nc3c2c(=O)[nH]n3C2CCOCC2)cn1 (stereo not given) | 0.54%
O=C1CSC(c2ccncc2)c2c(n(C3CCOCC3)[nH]c2=O)N1 (stereo not given) | 9.19%
O=C1CSC(c2cccnc2)c2c(n(C3CCOCC3)[nH]c2=O)N1 (stereo not given) | 7.03%
O=C1CSC(c2ccccc2)c2c(n(C3CCOCC3)[nH]c2=O)N1 (stereo not given) | 5.95%
CN(Cc1cncnc1)[C@H]1CN(Cc2ccco2)[C@@H]2CCCO[C@@H]21 | 4.87%
CN(Cc1ccco1)[C@@H]1CN(Cc2cccnc2)[C@@H]2CCCO[C@H]12 | 2.7%
O=C(NCc1ccccn1)[C@]12COC[C@H]1CN(Cc1ccsc1)C2 | 5.95%
O=C1CSC(c2ccc(O)cc2)c2c(n(C3CCOCC3)[nH]c2=O)N1 (stereo not given) | 11.3%
Cc1nc(NCC2CC2)nc2c1COCC21CCNC1 (stereo not given) | 8.11%
O=C1CSC(c2ccsc2)c2c(n(C3CCCC3)[nH]c2=O)N1 (stereo not given) | 4.87%
c1ccc(CN2CCC3(CC2)CCN(Cc2cccnc2)C3)nc1 | 8.11%
CSc1ccc(C2SCC(=O)Nc3c2c(=O)[nH]n3C2CCOCC2)cc1 (stereo not given) | 8.11%
c1ccc(O[C@@H]2CO[C@@]3(CCCN(CC4CCOCC4)C3)C2)nc1 | 8.11%
O=C1CSC(c2ccc(Cl)cc2Cl)c2c(n(C3CCOCC3)[nH]c2=O)N1 (stereo not given) | 8.11%
